# Experimental data from PubChem BioAssay (NCATS).
# Results filed as inconclusive are left out. A call without a number means that no potency is given here. The source made the active and inactive calls. The call rests on the fitted dose curve; in most records, active means well fitted curve in the direction sought with a large enough effect; inconclusive means small, poorly fitted or top-dose-only effect, or another doubt; inactive means no such curve, though single readings can be large; an effect the other way counts as inactive or inconclusive.
# Tests used:
# [1] = Quantitative High-Throughput drug screen in 47 multiple myeloma cell lines against the NCATS MIPE library collection: FR4_PLB cell viability assay (AID 1918924; further: nearly all actives have a fitted effect of over 35% in size)
# How it was run: (§1)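 Primary qHTS used for cherry-picking: cells at 500/well, library compounds for 48 h (37C, 5% CO2), luminescent ATP assay.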
# [2] = Quantitative High-Throughput drug screen in 47 multiple myeloma cell lines against the NCATS MIPE library collection: AMO1_DSMZ cell viability assay (AID 1918927; further: nearly all actives have a fitted effect of over 30% in size)
# How it was run: (§2)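 We plated 500 myeloma cells per well, pinned in MIPE 4.0 compounds, and incubated for 48 hours at 37C. ATP was then quantified with CellTiter-Glo, with DMSO and media-only wells defining 100% and 0%.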
# [3] = Quantitative High-Throughput drug screen in 47 multiple myeloma cell lines against the NCATS MIPE library collection: Karpas620_DSMZ cell viability assay (AID 1918959); further: nearly all actives have a fitted effect of over 30% in size
# How it was run: as §1
# [4] = Quantitative High-Throughput drug screen in 47 multiple myeloma cell lines against the NCATS MIPE library collection: KMM1_JCRB cell viability assay (AID 1918960); further: nearly all actives have a fitted effect of over 30% in size
# How it was run: (§3)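 Myeloma cells, 500 per well, were exposed to MIPE 4.0 drugs by pin transfer for 48 h at 37 °C, 5% CO2. Viability was read as ATP luminescence with CellTiter-Glo, normalised to DMSO-only (100%) and medium-only (0%) wells.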
# [5] = Quantitative High-Throughput drug screen in 47 multiple myeloma cell lines against the NCATS MIPE library collection: JIM3_ECACC cell viability assay (AID 1918963; further: nearly all actives have a fitted effect of over 35% in size)
# How it was run: as §1
# [6] = Quantitative High-Throughput drug screen in 47 multiple myeloma cell lines against the NCATS MIPE library collection: JIM1_ECACC cell viability assay (AID 1918964)
# How it was run: as §2
# [7] = Quantitative High-Throughput drug screen in 47 multiple myeloma cell lines against the NCATS MIPE library collection: JJN3_DSMZ cell viability assay (AID 1918966; further: nearly all actives have a fitted effect of over 50% in size)
# How it was run: as §2
# [8] = Quantitative High-Throughput drug screen in 47 multiple myeloma cell lines against the NCATS MIPE library collection: Delta47_JCRB cell viability assay (AID 1918925; further: nearly all actives have a fitted effect of over 45% in size)
# How it was run: as §2
# [9] = Quantitative High-Throughput drug screen in 47 multiple myeloma cell lines against the NCATS MIPE library collection: EJM_DSMZ cell viability assay (AID 1918926; further: nearly all actives have a fitted effect of over 30% in size)
# How it was run: as §2
# [10] = Quantitative High-Throughput drug screen in 47 multiple myeloma cell lines against the NCATS MIPE library collection: ARP1_JJKsccF8 cell viability assay (AID 1918928; further: nearly all actives have a fitted effect of over 40% in size)
# How it was run: as §3
# [11] = Quantitative High-Throughput drug screen in 47 multiple myeloma cell lines against the NCATS MIPE library collection: ARD_JJKsccE7 cell viability assay (AID 1918929)
# How it was run: as §2
# [12] = Quantitative High-Throughput drug screen in 47 multiple myeloma cell lines against the NCATS MIPE library collection: KHM11_PLB cell viability assay (AID 1918962); further: nearly all actives have a fitted effect of over 35% in size
# How it was run: as §1
# [13] = Quantitative High-Throughput drug screen in 47 multiple myeloma cell lines against the NCATS MIPE library collection: Karpas417_ECACC cell viability assay (AID 1918961); details: Karpas417 myeloma viability, CellTiter-Glo ATP luminescence, 48 h; viability (% of DMSO): at 45.8 µM (top of the series)
# How it was run: as §2
# [14] = Quantitative High-Throughput drug screen in 47 multiple myeloma cell lines against the NCATS MIPE library collection: INA6_PLB cell viability assay (AID 1918965; further: nearly all actives have a fitted effect of over 55% in size)
# How it was run: as §2
# Potency means the concentration at half of the fitted maximal effect.
compound,measurement,setting,value
COc1ccc2c3c1OC1C[C@@H](O)C=C[C@@]31CCN(C)C2 (stereo not given in full),Potency,[1],inactive
same,Potency,[2],inactive
same,Potency,[3],inactive
same,Potency,[4],inactive
same,Potency,[5],14.8 µM (active)
same,Potency,[6],inactive
same,Potency,[7],4.18 µM (active)
CC=CC[C@@H](C)C(=O)[C@H]1C(=O)N[C@@H](C(C)C)C(=O)N(C)CC(=O)N(C)[C@@H](CC(C)C)C(=O)N[C@@H](C(C)C)C(=O)N(C)[C@@H](CC(C)C)C(=O)N[C@@H](C)C(=O)N[C@H](C)C(=O)N(C)[C@@H](CC(C)C)C(=O)N(C)[C@@H](CC(C)C)C(=O)N(C)[C@@H](C(C)C)C(=O)N1C,Potency,[1],23.5 µM (active)
same,Potency,[8],23.5 µM (active)
same,Potency,[9],inactive
same,Potency,[10],18.7 µM (active)
same,Potency,[5],23.5 µM (active)
O=C1c2c(O)cc(O)cc2O[C@H](c2cc(O)c(O)c(O)c2)[C@H]1O,Potency,[1],26.4 µM (active)
same,Potency,[8],inactive
same,Potency,[9],1.66 µM (active)
same,Potency,[10],11.8 µM (active)
same,Potency,[11],inactive
same,Potency,[4],inactive
same,Potency,[12],inactive
same,Potency,[5],inactive
same,Potency,[6],5.9 µM (active)
same,Potency,[7],16.6 µM (active)
C[C@H]1[C@H](NC(=O)C(=NOC(C)(C)C(=O)O)c2csc(N)n2)C(=O)N1S(=O)(=O)O,Potency,[1],inactive
same,Potency,[9],inactive
same,Potency,[2],inactive
same,Potency,[11],inactive
same,Potency,[4],inactive
same,Potency,[12],inactive
same,Potency,[5],inactive
CC1(C)O[C@H]2C[C@@H]3[C@H]4CCC5=CC(=O)C=C[C@]5(C)[C@@]4(F)[C@@H](O)C[C@]3(C)[C@]2(C(=O)CO)O1,Potency,[1],inactive
same,Potency,[9],inactive
same,Potency,[11],0.0037 µM (active)
same,Potency,[4],inactive
same,Potency,[5],inactive
same,Potency,[6],inactive
CC1(C)S[C@H]2[C@H](NC(=O)[C@@H](N)c3ccc(O)cc3)C(=O)N2[C@@H]1C(=O)O,Potency,[1],inactive
same,Potency,[9],inactive
same,Potency,[2],2.35 µM (active)
same,Potency,[10],20.9 µM (active)
same,Potency,[11],4.69 µM (active)
same,Potency,[3],14.8 µM (active)
same,Potency,[13],1.66 µM (active)
same,Potency,[5],inactive
same,Potency,[6],7.43 µM (active)
same,Potency,[14],20.9 µM (active)
C[C@@H]1CCN(C(=O)CC#N)C[C@H]1N(C)c1ncnc2[nH]ccc12,Potency,[1],inactive
same,Potency,[9],inactive
same,Potency,[10],inactive
same,Potency,[3],inactive
same,Potency,[4],inactive
same,Potency,[13],inactive
same,Potency,[5],inactive
Cc1c(O)cccc1C(=O)N[C@@H](CSc1ccccc1)[C@H](O)CN1C[C@H]2CCCC[C@@H]2C[C@@H]1C(=O)NC(C)(C)C,Potency,[1],26.4 µM (active)
same,Potency,[9],23.5 µM (active)
same,Potency,[2],16.6 µM (active)
same,Potency,[10],23.5 µM (active)
same,Potency,[11],16.6 µM (active)
same,Potency,[3],14.8 µM (active)
same,Potency,[4],18.7 µM (active)
same,Potency,[12],18.7 µM (active)
same,Potency,[5],20.9 µM (active)
same,Potency,[6],9.35 µM (active)
NC(=O)NN=Cc1ccc([N+](=O)[O-])o1,Potency,[1],inactive
same,Potency,[2],10.5 µM (active)
O=c1c(-c2ccc(O)cc2)coc2cc(O[C@@H]3O[C@H](CO)[C@H](O)[C@H](O)[C@H]3O)ccc12,Potency,[1],inactive
same,Potency,[9],inactive
same,Potency,[2],inactive
same,Potency,[10],3.72 µM (active)
same,Potency,[11],inactive
same,Potency,[3],inactive
same,Potency,[4],inactive
same,Potency,[6],inactive
same,Potency,[7],inactive
CCC(CC)[C@H](NC(C)=O)[C@@H]1[C@H](O)[C@@H](C(=O)O)C[C@@H]1N=C(N)N,Potency,[8],inactive
same,Potency,[9],inactive
same,Potency,[10],inactive
same,Potency,[11],inactive
same,Potency,[12],inactive
same,Potency,[5],inactive
same,Potency,[14],inactive
O=C1NC(=O)C(=Cc2ccc3c(c2)OC(F)(F)O3)S1,Potency,[1],inactive
same,Potency,[11],16.6 µM (active)
same,Potency,[12],13.2 µM (active)
same,Potency,[6],inactive
same,Potency,[14],26.4 µM (active)
Clc1ccc(COC(Cn2ccnc2)c2ccc(Cl)cc2Cl)cc1 (stereo not given),Potency,[2],23.5 µM (active)
same,Potency,[11],26.4 µM (active)
same,Potency,[4],20.9 µM (active)
CO[C@H]1C[C@@H]2CC[C@@H](C)[C@@](O)(O2)C(=O)C(=O)N2CCCC[C@@H]2C(=O)O[C@H]([C@H](C)C[C@@H]2CC[C@H](OC(=O)C(C)(CO)CO)[C@H](OC)C2)CC(=O)[C@H](C)C=C(C)[C@@H](O)[C@@H](OC)C(=O)[C@H](C)C[C@H](C)C=CC=CC=C1C,Potency,[5],20.9 µM (active)
Clc1ccc(CCC(Cn2ccnc2)Sc2c(Cl)cccc2Cl)cc1 (stereo not given),Potency,[8],23.5 µM (active)
same,Potency,[2],14.8 µM (active)
same,Potency,[11],13.2 µM (active)
same,Potency,[3],18.7 µM (active)
COc1cc(O)c2c(c1)C(=O)c1cc(C)cc(O)c1C2=O,Potency,[8],inactive
same,Potency,[9],inactive
same,Potency,[10],inactive
same,Potency,[11],inactive
same,Potency,[12],inactive
same,Potency,[5],inactive
COc1ccc(-c2coc3cc(O)ccc3c2=O)cc1,Potency,[9],inactive
same,Potency,[10],inactive
same,Potency,[11],inactive
same,Potency,[5],inactive
same,Potency,[6],inactive
same,Potency,[14],inactive
same,Potency,[7],inactive
Cc1cc(OCCCc2c(C(=O)O)n(Cc3cccnc3)c3c(-c4c(COc5ccc(N6CCN([S+](C)(=O)[O-])CC6)cc5)nn(C)c4C)cccc23)cc(C)c1Cl,Potency,[8],18.7 µM (active)
same,Potency,[2],inactive
same,Potency,[11],inactive
same,Potency,[3],inactive
same,Potency,[14],18.7 µM (active)
same,Potency,[7],26.4 µM (active)
O=C1NC(=O)C(=Cc2ccc3nccnc3c2)S1,Potency,[8],6.45 µM (active)
same,Potency,[2],inactive
same,Potency,[10],10.2 µM (active)
same,Potency,[3],3.63 µM (active)
same,Potency,[4],2.04 µM (active)
same,Potency,[5],10.2 µM (active)
same,Potency,[14],7.24 µM (active)
same,Potency,[7],8.12 µM (active)
CCCCCN(C)CCC(O)(P(=O)(O)O)P(=O)(O)O,Potency,[9],inactive
same,Potency,[11],inactive
same,Potency,[12],inactive
same,Potency,[5],inactive
same,Potency,[6],inactive
same,Potency,[14],inactive
Nc1ncnc2c1ncn2[C@@H]1O[C@@H](CO)[C@H](O)[C@H]1O,Potency,[8],inactive
same,Potency,[9],inactive
same,Potency,[2],inactive
same,Potency,[10],inactive
same,Potency,[11],inactive
same,Potency,[5],inactive
same,Potency,[6],inactive
same,Potency,[14],inactive
COC(=O)C1=CO[C@@H](O)[C@@H]2C(CO)=CC[C@@H]12,Potency,[2],18.7 µM (active)
same,Potency,[5],23.5 µM (active)
same,Potency,[7],11.8 µM (active)
COCCCCC(=NOCCN)c1ccc(C(F)(F)F)cc1,Potency,[2],inactive
same,Potency,[11],inactive
same,Potency,[4],inactive
same,Potency,[5],inactive
C=CCc1ccc(O)c(-c2ccc(O)c(CC=C)c2)c1,Potency,[9],23.5 µM (active)
same,Potency,[2],23.5 µM (active)
same,Potency,[3],26.4 µM (active)
same,Potency,[5],20.9 µM (active)
Cc1ccc([C@@H]2O[C@H](CO)[C@@H](O)[C@H](O)[C@@H]2O)cc1Cc1ccc(-c2ccc(F)cc2)s1,Potency,[8],20.9 µM (active)
same,Potency,[2],18.7 µM (active)
same,Potency,[11],20.9 µM (active)
same,Potency,[4],16.6 µM (active)
C=C1C(=O)OC2C=C(C)CCC=C(C)CCC12 (stereo not given),Potency,[2],18.7 µM (active)
same,Potency,[10],20.9 µM (active)
same,Potency,[11],23.5 µM (active)
same,Potency,[3],14.8 µM (active)
same,Potency,[4],16.6 µM (active)
same,Potency,[12],inactive
same,Potency,[6],14.8 µM (active)
same,Potency,[14],16.6 µM (active)
same,Potency,[7],16.6 µM (active)
CC[C@@H]1C=C(C)C[C@H](C)C[C@H](OC)[C@H]2O[C@@](O)(C(=O)C(=O)N3CCCC[C@@H]3C(=O)O[C@H](C(C)=C[C@@H]3CC[C@H](Cl)[C@H](OC)C3)[C@H](C)[C@@H](O)CC1=O)[C@H](C)C[C@H]2OC,Potency,[8],16.6 µM (active)
same,Potency,[2],9.35 µM (active)
same,Potency,[10],13.2 µM (active)
same,Potency,[3],13.2 µM (active)
same,Potency,[4],8.33 µM (active)
same,Potency,[5],18.7 µM (active)
same,Potency,[14],5.26 µM (active)
